KB-V1 MDR tox = qHTS assay for MDR1-selective chemotherapeutics: Primary screen using the drug-selected MDR subline cells KB-V1; KB-V1 MDR cells viability, CellTiter-Glo, 72 h; Potency, µM (highest dose often 46.1 µM), most hits filed as cytotoxic; 400,000 tested, 3.4% active; further: on the % scale 0 is the no-effect control and ±100 the full control effect; nearly all actives have a fitted effect of over 60% in size
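Cytotoxicity toward P-gp-expressing KB-V1 cells was determined as loss of CellTiter-Glo luminescence after 72 h at 37 degrees C. Compounds were tested in quantitative HTS format across a concentration range, with curves fitted to normalized data.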
HT1080-NT tox = qHTS for induction of synthetic lethality in tumor cells producing 2HG: qHTS for the HT-1080-NT fibrosarcoma cell line; HT-1080-NT fibrosarcoma viability, CellTiter-Glo ATP luminescence, 48 h; Potency, µM (series often up to 46.1 µM), without a hit: at the highest dose activity, negative = less viability, hits mostly cytotoxic; 360,000 tested, 1.6% active;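 further: NT is the 2HG producing partner of a matched IDH1 knockdown line; 0% = DMSO-treated cells and -100% = media-only wells without cells; nearly all actives have a fitted effect of over 55% in size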
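750 cells/well, RPMI + 5% FBS; 2 h settle, compound pin-transfer, 48 h at 37 degrees C. CellTiter-Glo 10 min RT, luminescence. Normalized to DMSO and media-only wells.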
HepG2 viability = qHTS for Inhibitors of TGF-b: Cytotox Counterscreen. HepG2 CAGA-GFP viability, ATP luminescence, 18 h. 410,000 tested, 0.76% active. AID 588856, 2011. Potency, µM (highest dose often 46.1 µM), inactives show at the top dose activity change, negative = cytotoxicity, usual class: cytotoxic
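HepG2 CAGA-GFP cells (1000/well, DMEM with 1% FBS) received compound, then TGF-beta at 500 pg/mL final, and were incubated 18 hours at 37 degrees C. Viability was read by CellTiter-Glo luminescence. Media-only wells were set as complete cell-killing and DMSO as no toxicity.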
TGFb inhibitor = qHTS for Inhibitors of TGF-b. HepG2 CAGA-GFP TGF-b/SMAD3 reporter, GFP fluorescence, 18 h; TGF-beta stimulated, 500 pg/mL final. Potency, µM (titrated, usually from 46.1 µM), for the others: at the highest dose activity, negative = inhibition, usual class: inhibitors. 410,000 tested, 1.2% active. AID 588855, 2011; further: on the % scale 0 is the no-effect control and ±100 the full control effect; nearly all actives have a fitted effect of over 65% in size
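TGF-beta reporter screen: HEPG2 CAGA-GFP, 1% FBS, 500 pg/mL TGF-beta final, 18 h; per-cell GFP summed per well; curves fitted and categorized by class.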
HT1080 IDH1KD tx = qHTS for induction of synthetic lethality in tumor cells producing 2HG: qHTS for the HT-1080-IDH1KD cell line. Potency, µM (top dose mostly 46.1 µM), inactives show at the highest dose activity, negative = toxicity, actives largely listed as cytotoxic. HT-1080 IDH1 knockdown viability, ATP luminescence, 48 h. 360,000 tested, 2% active;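 further: 0% = DMSO wells and -100% = cell-free medium wells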
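CellTiter-Glo luminescence after 48 h compound exposure at 37 degrees C of IDH1-knockdown HT-1080 cells in 5% FBS RPMI. %Activity scaled between DMSO wells and cell-free media wells, with curves fitted and assigned curve classes.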
KB-3-1 cytotox = qHTS assay for MDR1-selective chemotherapeutics: Primary screen using the parental adenocarcinoma cell KB-3-1; KB-3-1 viability, CellTiter-Glo ATP luminescence, 72 h; Potency, µM (doses to about 46.1 µM), most hits filed as cytotoxic; 400,000 tested, 1.4% active; further: on the % scale 0 is the no-effect control and ±100 the full control effect; nearly all actives have a fitted effect of over 60% in size
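Cells are dispensed, compounds pinned in, plates held at 37 °C for 72 h, then CellTiter-Glo is added and luminescence read after 10 minutes. Cell line: parental KB-3-1 in phenol-red-free DMEM, 10% FBS.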
Numbers without * were called inactive; i = inactive; ? = inconclusive; . = no result shown; [ ] = remark or other dose. An excerpt weighted towards active compounds, which were near 6.6% of everything screened. The call rests on the fitted dose curve; in most records, active means well fitted curve in the direction sought with a large enough effect; inconclusive means small, poorly fitted or top-dose-only effect, or another doubt; inactive means no such curve, though single readings can be large; an effect the other way counts as inactive or inconclusive. Potency means the concentration at half of the fitted maximal effect.

SMILES | KB-V1 MDR tox | HT1080-NT tox | HepG2 viability | TGFb inhibitor | HT1080 IDH1KD tx | KB-3-1 cytotox
Cc1nn(-c2ccccc2)c2c1CC(=O)Nc1ccccc1-2 | 1.6µM* | ? | 3% | ? | ? | 0.65µM*
COc1ccc(N2CCN(C(=O)c3cc(N4C(=O)C5C6CCC(C6)C5C4=O)ccc3Cl)CC2)cc1 (stereo not drawn) | 4.6µM* | 0% | 1% | 3% | 1% | ?
O=C(Nc1ccc2ccccc2c1)Nc1nnc(-c2ccc(Cl)cc2Cl)s1 | i | . | . | . | . | i
N#CC1(NC(=O)CSc2nc3ccccc3s2)CCCCC1 | 16µM* | 1% | -24% | -23% | -4% | i
CC1(C)CC(C(CC(=O)O)c2ccccc2)CCO1 (stereo not drawn) | i | 1% | 0% | -2% | 1% | i
CC(=O)N1CCCc2cc(S(=O)(=O)N(C)CC(=O)Nc3cccc(Cl)c3C)ccc21 | i | . | -19% | -6% | . | i
CCN(CC(=O)NCc1cccs1)C(=O)CCCOc1ccccc1 | i | 2% | -7% | -1% | -2% | i
CCOC(=O)c1cc(-c2ccc(F)cc2)n(CCC(=O)NCc2ccc(C)cc2)c1C | i | . | -37% | -8% | . | i
CC(O)CNc1nc2ccccc2n1-c1ncnc2sc3c(c12)CCC3 (stereo not drawn) | 13µM* | ? | -40% | -7% | ? | ?
CCN(CC)c1ccc(NC(=O)c2cnc3ccccn3c2=O)c(C)c1 | 3.7µM* | 10% | -24% | -8% | -14% | i
COc1ccc(NC(=O)Cn2c(=O)n(Cc3ccccc3)c(=O)c3oc4ccccc4c32)cc1Cl | i | . | -34% | ? | . | i
O=C(CN1C(=O)NC2(CCc3ccccc32)C1=O)Nc1ccc(Br)cc1F (stereo not drawn) | i | -4%[9.24 µM] | -3% | -19% | -22% | i
CN(C)/[N+]([O-])=N/Oc1ccc([N+](=O)[O-])cn1 | . | . | -7% | 0% | . | .
CCc1nnc(N/N=C/c2ccccc2F)n1N | i | ? | -106% | ? | ? | i
CCOc1ccc2c(c1)nc(SCC(=O)c1ccc(Br)s1)n2C | 18µM* | ? | -8% | 5% | ? | ?
Nc1nc2ccccc2n1/N=C/c1cccnc1 | i | 4% | -6% | -1% | 9% | i
CCN(CC)c1ccc(C(=C2C=CC(=[N+](CC)CC)C=C2)c2ccc(S(=O)(=O)O)cc2S(=O)(=O)[O-])cc1 | ? | 23µM* | -50% | -7% | ? | 12µM*
COc1cccc(NC(CNS(=O)(=O)c2ccc(Cl)cc2)c2ccccc2)c1 (stereo not drawn) | i | . | -101% | 11µM* | . | 18µM*
COC(=O)Nc1nc2ccc(-c3n[nH]c(=O)c4ccccc34)cc2[nH]1 | i | -5% | 1% | 0% | ? | 15µM*
C=CCn1c(SCc2c(C)noc2C)nc2cc(C(=O)O)ccc2c1=O | ? | 6.3µM* | 6% | -25% | 7.1µM* | ?
Cc1ccc2[nH]c(C)c(/C=N/Nc3nc4ccccc4s3)c2c1 | ? | ? | -41% | 11µM* | ? | i
CCN(C(C)=O)c1cnc(C=NNC(N)=S)c2ccccc12 | 15µM* | -22% | -19% | -11% | ? | i
